From PubChem BioAssay (NCI)
This is part of a sample that, as a whole, favours compounds with a hit. Of some 79,000 tested, about 15% had one in any assay. Values without a mark were called inactive. The source made the active and inactive calls. Cut-off read from the data, not from the text of the source: active = growth inhibition above about 70%; inactive = the rest.

Tests used:
[1] = NCI Yeast Anticancer Drug Screen. Data for the rad50 strain (AID 155);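 note: 0% = growth of vehicle-only cultures of the same strain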; details: S. cerevisiae rad50 strain growth inhibition, active compounds read high
Method in brief: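 Vehicle-treated cultures provide the reference for the growth inhibition reported for compound-exposed, repair-deficient yeast.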

[2] = NCI Yeast Anticancer Drug Screen. Data for the mec2-1 strain (AID 157); details: S. cerevisiae mec2-1 strain, active compounds read high
Method in brief: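 Mutant yeast (mec2-1) grown with compound; growth inhibition relative to vehicle control reported.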

[3] = NCI Yeast Anticancer Drug Screen. Data for the sgs1 mgt1 strain (AID 161);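 note: 0% = growth of cultures given vehicle only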; details: S. cerevisiae sgs1 mgt1 strain, active compounds read high
Method in brief: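 Yeast cells carrying a defined DNA-repair defect were exposed to test compounds. Growth inhibition was measured relative to vehicle-treated controls.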

[4] = NCI Yeast Anticancer Drug Screen. Data for the cln2 rad14 strain (AID 165);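 note: 0% = growth equal to vehicle treated cultures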; details: S. cerevisiae cln2 rad14 strain, active compounds read high
Method in brief: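 Readout is yeast growth inhibition versus vehicle-treated controls, using a strain with cln2 and rad14 alterations exposed to compound.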

[5] = NCI Yeast Anticancer Drug Screen. Data for the bub3 strain (AID 167); details: S. cerevisiae bub3 mutant strain, active compounds read high
Method in brief: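 Mutant yeast screening strain plus compound; vehicle-treated cultures serve as the 0% inhibition reference.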

[6] = NCI Yeast Anticancer Drug Screen. Data for the mlh1 rad18 strain (AID 175); details: S. cerevisiae mlh1 rad18 strain growth inhibition, active compounds read high
Method in brief: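 Genetically defined yeast (DNA repair-deficient) exposed to compounds; growth inhibition determined relative to vehicle.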

[7] = at 5.0 µM (retest, dose inferred, filed as 0.5)
[8] = at 50.0 µM (retest, dose inferred, filed as 5.0)

SMILES	growth inhibition [1, 7]	growth inhibition [1, 8]	growth inhibition ([1]; at 50.0 µM)	growth inhibition [2, 7]	growth inhibition [2, 8]	growth inhibition ([2]; at 50.0 µM)	growth inhibition [3, 7]	growth inhibition [3, 8]	growth inhibition ([3]; at 50.0 µM)	growth inhibition [4, 7]	growth inhibition [4, 8]	growth inhibition ([4]; at 50.0 µM)	growth inhibition [5, 7]	growth inhibition [5, 8]	growth inhibition ([5]; at 50.0 µM)	growth inhibition [6, 7]	growth inhibition [6, 8]	growth inhibition ([6]; at 50.0 µM)
CCC(C)N1CN(c2ccccc2)C2(CCN(CC3COc4ccccc4O3)CC2)C1=O (configuration not stated)	1%	-7%	-5.3%	-5%	1%	4.4%	18%	9%	18.2%	11%	13%	8.65%	9%	32%	66.7%	-26%	6%	12.6%
CSc1ncc(COP(=S)(OCc2cnc(SC)nc2N)OCc2cnc(SC)nc2N)c(N)n1	-1%	-2%	-39.3%	15%	-6%	-5.35%	1%	3%	-15.9%	8%	-3%	23.9%	-1%	-3%	-2.3%	-1%	9%	23%
O=C1CCC[N]1[Hg][N]1CCCC1=O	44%	46%	93.2% (active)	40%	51%	94.6% (active)	99% (active)	99% (active)	94.2% (active)	66%	97% (active)	92% (active)	99% (active)	98% (active)	93.8% (active)	33%	51%	92.8% (active)
S=C=Nc1cccc(Cl)c1	-17%	84% (active)	85.2% (active)	-7%	90% (active)	86% (active)	-10%	90% (active)	88.8% (active)	35%	65%	80.3% (active)	7%	89% (active)	85.2% (active)	2%	89% (active)	79.3% (active)
COc1cc(N(CCCl)CCCl)ccc1C=Nc1cccc(Cl)c1	5%	45%	84% (active)	-6%	51%	62.6%	1%	7%	94% (active)	0%	20%	81.6% (active)	0%	14%	87% (active)	17%	87% (active)	94.2% (active)
CC(=O)C(CN(C(C)C)C(C)C)C(c1ccccc1)c1c(O)c2ccccc2oc1=O (configuration not stated)	17%	17%	72% (active)	11%	11%	47.4%	8%	8%	58.7%	-3%	-3%	58%	13%	13%	70.3% (active)	12%	12%	70.1% (active)
CC(=O)Nc1ccccc1[As](O[As](c1ccccc1)c1ccccc1NC(C)=O)c1ccccc1 (configuration not stated)	39%	99% (active)	99.5% (active)	24%	100% (active)	99.6% (active)	66%	100% (active)	99.5% (active)	37%	99% (active)	99.4% (active)	11%	100% (active)	99.5% (active)	53%	99% (active)	99.5% (active)
COC12[C@@H]3N[C@@H]3CN1C1=C(C(=O)C(NCCSSCCNC3=C(C)C(=O)C4=C(C3=O)C(COC(N)=O)[C@]3(OC)C5N[C@@H]5CN43)=C(C)C1=O)[C@@H]2COC(N)=O (some centres not stated)	35%	73% (active)	63.1%	18%	82% (active)	49%	41%	74% (active)	3.55%	19%	53%	39.4%	17%	52%	-8.85%	54%	93% (active)	79% (active)
Cc1ccc2ccccc2c1NC1=NCCO1	24%	45%	-15.6%	25%	20%	-10.9%	21%	11%	-5.65%	17%	26%	17%	18%	6%	11.8%	30%	17%	-10.1%
